Screening data (PubChem)
aSyn rescue: qHTS of alpha-syn Inhibitors | Yeast expressing alpha-synuclein, growth rescue, BacTiter-Glo, 24 h | Potency, µM (highest dose often 46.1 µM), without a hit: top-dose growth rescue (activation), hits mostly activators | 0.14% of 370,000 active | AID 652106, 2013; further: potency means the concentration at half of the fitted maximal effect; % of control where 0% means no effect; nearly all actives have a fitted effect of over 65% in size
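Rescue of yeast growth: cells expressing toxic alpha-synuclein, induced in galactose at OD600 0.02, incubated with compound 24 h at 30 C. ATP luminescence quantified growth; inhibitors of toxicity appear as activators.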
Apoferritin bind: qHTS Assay for Identification of Novel General Anesthetics. Ferritin light chain (Equus caballus), P02791. 0.074% of 350,000 active. Potency, µM (top dose mostly 77.5 µM), for the others: top-dose activity change, negative = displacement, hits mostly inhibitors. apoferritin/1-aminoanthracene competitive binding, fluorescence; further: potency means the concentration at half of the fitted maximal effect; on the % scale 0 is the no-effect control and ±100 the full control effect; nearly all actives have a fitted effect of over 20% in size
Target sequence (P02791 2-175 limits assumed): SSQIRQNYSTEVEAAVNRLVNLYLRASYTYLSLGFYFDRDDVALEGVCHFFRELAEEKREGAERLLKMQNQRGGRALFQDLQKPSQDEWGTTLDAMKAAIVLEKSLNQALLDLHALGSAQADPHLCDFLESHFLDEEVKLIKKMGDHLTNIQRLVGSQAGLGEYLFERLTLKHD
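In PBS, apoferritin at 10 uM is loaded with 1-AMA from a 50% saturated solution. After 10 min of compound exposure at ambient temperature, reduced 535 nm fluorescence indicates probe displacement.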
Mito fusion act: qHTS Assay for Small Molecule Inhibitors of Mitochondrial Division or Activators of Mitochondrial Fusion | Potency, µM (highest dose often 46.1 µM), for inactives: top-dose growth rescue (activation), most hits filed as activators | AID 485298, 2010 | 0.23% of 320,000 active | S. cerevisiae fusion-defective mutant growth rescue, CellTiterGlo 48 h; further: potency means the concentration at half of the fitted maximal effect; % of control where 0% means no effect; nearly all actives have a fitted effect of over 45% in size
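Yeast fusion mutant, YPEG (non-fermentable carbon), compound, 48 h at 37C non-permissive; CellTiterGlo added, 10 min RT, luminescence read. Rescued growth = division inhibition.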
TDP43 rescue: qHTS of TDP-43 Inhibitors | TDP-43 expressing yeast growth rescue, BacTiter-Glo, 24 h | Potency, µM (titrated, usually from 46.1 µM), for the others: at the top dose growth rescue (activation), hits mostly activators | 1.8% of 410,000 active | AID 652104, 2013; further: potency means the concentration at half of the fitted maximal effect; % of control where 0% means no effect; nearly all actives have a fitted effect of over 50% in size
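Yeast cells expressing TDP-43 under galactose induction are exposed to compounds for 24 hr at 30 deg C. BacTiter-Glo luminescence measures growth, so protective compounds score as activators.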
CCT chaperon mod: High-Throughput Screening for Modulators of Cytosolic Chaperonin Activity. purified chaperonin ATPase assay, HTRF ADP detection, 30 min. 0.3% of 360,000 active. activity change, % (concentration not given with the values), hits read low. AID 651819, 2012; in the data active means activity change below about -30%; further: on the % scale 0 is the no-effect control and ±100 the full control effect
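Nucleotide hydrolysis assay: TRiC at 20–40 nM final (set by batch activity) with 10 uM ATP, 30 min at 37 °C, in presence of 76 uM compound. Detection by competitive ADP HTRF, 30 min ambient.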
pAkt inh: HTS Assay for Inhibitors of Akt Phophorylation: Primary Screen. Neuro2A IGF-stimulated pAkt S473 HTRF, 20 min; active compounds read low. activity change, % for hits at 50 µM. 0.32% of 360,000 active. AID 651550, 2012; in the data active means activity change below about -80%; inconclusive means mostly about -51% to -80%; further: on the % scale 0 is the no-effect control and ±100 the full control effect
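Neuro2A cells (4,500/well, DMEM with 0.5% FBS) were treated with compound at a single 50 µM final concentration, stimulated with 6 nM IGF for 20 min at 37 °C, and lysed. Phospho-Akt Ser473 was read by HTRF as 665/615 ratio ×10^4.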
* hit, by the source's call; i = inactive; ? = inconclusive; . = no result given; ! = not active in a repeat; [ ] = dose if it differs, or a comment. Hits are enriched below; roughly 2.5% of the tested compounds scored in any of these assays. Unless noted, the call rests on the fitted dose curve; in most records, active means well fitted curve in the direction sought with a large enough effect; inconclusive means small, poorly fitted or top-dose-only effect, or another doubt; inactive means no such curve, though single readings can be large; an effect the other way counts as inactive or inconclusive.

SMILES	aSyn rescue	Apoferritin bind	Mito fusion act	TDP43 rescue	CCT chaperon mod	pAkt inh
COc1ccc(-c2nsc(SCC(=O)Nc3cc(C)on3)n2)cc1	-8%	1%	-5%	10%	-2	-81%*
O=C(/C=C/c1cccc(Br)c1)c1ccc2c(c1)OCO2	-12%	1%	5%	11µM*	-1	i
Cc1ccc(C)c(Nc2nc(-c3ccccc3)c3cc(Br)ccc3n2)c1	.	47%	.	29%	.	.
CS(=O)(=O)c1ccc(C(=O)OCC(=O)N2CCc3ccccc32)cc1[N+](=O)[O-]	0%	.	.	.	.	.
O=C(CSCc1ccc(Cl)cc1)Nc1ccc2c(c1)OCCO2	5%	?	1%	11µM*	-4	i
O=C(Nc1ncc(Cc2ccccc2)s1)C1CCN(C(=O)c2ccco2)CC1	-5%	.	.	.	.	.
COc1ccc(CNc2ncnc3nc[nH]c23)cc1OC	-5%	.	.	.	.	.
COc1ccc(C(=O)Nc2ccc(N3CCOCC3)c(C(F)(F)F)c2)cc1OC	3%	33%	.	20µM*	.	.
CCCCNC(=O)c1sc2ncccc2c1-n1cccc1	.	-6%	.	19%	.	.
N#Cc1nc(-c2cccc3ccccc23)oc1NCC#CCOC(=O)c1cccs1	.	.	-18%	.	.	.
O=C1Cc2cc([N+](=O)[O-])ccc2N1c1c(Cl)cccc1Cl	3%	-13%	-8%	20µM*	-2	i
CCOc1cccc(NC(=O)C2CC(=O)N(C)C(=Nc3ccccc3)S2)c1 (stereo not drawn)	20µM*	?	-5%	?	-10	i
COc1ccc(CCNC(=O)c2[nH]c(C)c(C(C)=O)c2C)cc1OC	-1%	-5%	-8%	-4%	-12	i
c1ccc(-n2nnnc2-c2cccc3ccccc23)cc1	5%	.	.	14µM*	-1	i
CC1=CC(=O)C2=C(C)CC[C@H]3[C@H](C)C(=O)O[C@@H]3C12 (stereo partly drawn)	.	-9%	.	.	.	.
CNC(=O)c1ccc2c(c1)N(Cc1cc(C)ccc1C)C(=O)c1ccccc1S2	.	-13%	.	16µM*	.	.
COc1cc(OC)c(C2SCCCS2)cc1OC	0%	2%	-12%	35µM*	-1	i
O=C(Nc1ccccc1N1CCN(C(=O)c2ccc(Cl)cc2)CC1)c1ccc2c(c1)OCO2	.	-4%	13µM*	6.3µM*	2	.
CCOC(=O)c1sc(Nc2ccc(Br)cc2)nc1C	0%	?	-3%	16µM*	0	i
CCOCc1cc(CN2CCN(c3cccc(C(F)(F)F)c3)CC2)c(O)c2ncccc12	.	-2%	.	25µM*	.	.
COc1ccc(C)cc1NC(=O)c1c(C)oc2ncn(CC(C)C)c(=O)c12	.	-4%	.	16µM*	.	.
O=C(NCC1CCCO1)C(c1cccs1)N(C(=O)c1ccc(-c2ccccc2)[nH]1)C1CCCC1 (stereo not drawn)	14%	3%	21%	20%	-14	i
CNC(=O)COC(=O)/C=C/c1nc2ccccc2s1	7%	-1%	-16%	16µM*	2	i
NC(=O)CSc1nc2c(oc3ccccc32)c(=O)n1-c1ccccc1F	.	-4%	.	?	.	.
O=C(CN1C(=O)c2ccccc2C1=O)NCCc1c[nH]c2ccc(Cl)cc12	2%	-1%	-4%	18%	3	i
SMILES	aSyn rescue	Apoferritin bind	Mito fusion act	TDP43 rescue	CCT chaperon mod	pAkt inh
CCCN1CNc2c(c(=O)[nH]c(=S)n2CCc2cc(OC)ccc2OC)C1	-4%	.	.	.	.	.
O=C(CSc1ncnc2sc3c(c12)CCCC3)c1ccco1	5%	?	21%	10µM*	1	i
CN(C)c1ccc(C(=O)OCC(=O)NC2CCCCCC2)cc1	-8%	?	28%	22%	-2	i
O=C(C(=O)N1CCC(Cc2ccccc2)CC1)c1cccc(Br)c1	4%	.	.	-9%	.	i
O=C(c1cccc(F)c1)N1CCN(c2cccc(C(F)(F)F)c2)CC1	12%	6%	-3%	14µM*	2	?
CC(=O)c1ccc(NS(=O)(=O)c2c(C)nc3scc(C)n3c2=O)cc1	.	-3%	.	20%	.	.
C=C1NN(C(C)C(=O)O)C(=O)N1c1ccc(OCc2ccccc2)cc1 (stereo not drawn)	-1%	.	.	.	.	.
COc1ccc(C(=O)N/N=C(\c2ccccc2)c2ccccn2)cc1	-25%	-6%	6%	22µM*	-3	i
C=CCSc1nnc(-c2cc3c(-c4ccccc4)nn(C)c3s2)n1C	6%	-13%	2%	20µM*	-2	i
COc1cc2c(NC3CCN(C)CC3)nc(N3CCCN(C)CC3)nc2cc1OCCCN1CCCCC1	4%	.	.	.	.	.
CN1CCc2nc3sc(C(=O)Nc4cccc(C#N)c4)c(N)c3cc2C1	.	2%	.	18µM*	.	.
Cc1nc(C)c(-c2csc(Nc3ccc(N)cc3)n2)s1	-13%	-15%	-2%	5%	-2	i
Cc1ccc(Nc2nc(C3CC3)cs2)cc1	.	-15%	2%	.	.	.
Cc1ccc(C)c(NS(=O)(=O)c2ccc3oc(=O)ccc3c2)c1	3%	0%	14%	13%	1	i
O=C(Cc1ccccc1)NCCn1ccc2ccccc21	-2%	-1%	-1%	?	0	i
Cc1ccc(N2CCN(C(=O)c3c(C)oc4nc(C)nc(N5CCCC5)c34)CC2)c(C)c1	.	-18%	.	25µM*	.	.
O=C(NCc1ccccc1F)c1sc2ncccc2c1-n1cccc1	.	-19%	.	20µM*	.	.
Clc1cccc(Cc2c(-c3cccc(Cl)c3)nc3ccc(Br)cn23)c1	-12%	.	.	35µM*	0	i
